Reference: the supplement of paper PMC8047044
Where a name gives a salt, the structure may show the parent alone.

These compounds were tested on Neuro-2a (assay: neurite formation score, plate-normalized to DMSO control mean 5.04 (score (0-8 scale)); higher = more or longer neurites). Conditions: 0.1 µM.
Procedure: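 Neuro-2a mouse neuroblastoma cells in PLL-coated 96-well plates were pre-treated for 1 h in DMEM(+) with each kinase inhibitor at 0.1 µM, then switched to serum-free DMEM(-) with inhibitor to induce neurite outgrowth and fixed about 2-3 h later. Three blinded observers scored neurite formation from 0 (no neurites) to 8 (long neurites on almost all cells).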
`Cc1ccc(NC(=O)c2cccc(N(C)C)c2)cc1NC(=O)c1ccc(O)cc1` gave a neurite formation score of 4.58. `Cc1cc(Nc2cc(N3CCN(C)CC3)nc(/C=C/c3ccccc3)n2)n[nH]1` [ENMD-2076 L-(+)-Tartaric acid] showed a neurite formation score of 4.76. For `CN1CCN(c2ccc(OC(F)(F)F)c(Nc3ncc4c(n3)-c3c(c(C(N)=O)nn3CCO)CC4)c2)CC1`, the neurite formation score was 4.42. `CC(C)n1nc(-c2cc3cc(O)ccc3[nH]2)c2c(N)ncnc21` gave a neurite formation score of 4.76. `CNC(=O)c1ccc(-c2cnc3ncc(Cc4ccc5ncccc5c4)n3n2)cc1F` was tested, and the neurite formation score was 4.09. Compound `CCOC(=O)c1cnc2ccc(-c3cncc(NS(=O)(=O)c4ccccc4)c3)cn12` has a neurite formation score of 0.0843. In the case of `Cc1ccc(Nc2nccc(N(C)c3ccc4c(C)n(C)nc4c3)n2)cc1S(N)(=O)=O` [Pazopanib Hydrochloride], the neurite formation score is reported as 4.88. Work on `O=c1cc(N2CCOCC2)oc2c(-c3cccc4c3sc3ccccc34)cccc12` yielded a neurite formation score of 4.21. `CCCCOc1c(C(=O)c2c(F)cc(C)cc2F)c[nH]c2nncc1-2` gave a neurite formation score of 4.92. In the case of `NC(=O)c1ccc(N(C(N)=O)c2c(F)cccc2F)nc1-c1ccc(F)cc1F`, the neurite formation score is reported as 4.58. Work on `C[C@@H](Oc1cc(-n2cnc3ccc(CN4CCN(C)CC4)cc32)sc1C(N)=O)c1ccccc1C(F)(F)F` yielded a neurite formation score of 3.58. For `O=C(NOCC(O)CO)c1cc(Br)c(F)c(F)c1Nc1ccc(I)cc1F` (stereo not given), the neurite formation score was 4.88. `FC(F)(F)c1ccc(CNc2ccc(Cc3c[nH]c4ncc(Cl)cc34)cn2)cn1` [Pexidartinib (PLX3397)] gave a neurite formation score of 5.42. `CCNc1nc(Nc2cc(F)c(C(=O)N3CCOCC3)cc2OC)ncc1C(F)(F)F` was tested, and the neurite formation score was 3.75. In the case of `CC1(C)CNc2cc(NC(=O)c3cccnc3NCc3ccncc3)ccc21` [Motesanib Diphosphate (AMG-706)], the neurite formation score is reported as 4.92. For `CC(=O)Nc1nc(C)c(-c2ccc(Cl)c(S(=O)(=O)NCCO)c2)s1`, the neurite formation score was 3.88. For `Cc1ccc2c(Nc3ccc(Cl)cc3)nccc2c1Nc1ncccc1-c1ncnc2nc[nH]c12` [B-Raf inhibitor 1], the neurite formation score was 4.76. `Cn1cc(-c2ccc3nnc(C(F)(F)c4ccc5ncccc5c4)n3n2)cn1` showed a neurite formation score of 4.25. Compound `Cn1cc(-c2ccc3nnc(Sc4ccc5ncccc5c4)n3n2)cn1` has a neurite formation score of 5.04. `Cc1ccc(NC(=O)c2ccc(CN3CCN(C)CC3)cc2)cc1Nc1nccc(-c2cccnc2)n1` [Imatinib Mesylate (STI571)] gave a neurite formation score of 4.71. `O=C1NC(=O)C(c2cnc3ccccn23)=C1c1cn2c3c(cc(F)cc13)CN(C(=O)N1CCCCC1)CC2` was tested, and the neurite formation score was -0.576. Work on `CN(C)Cc1cccc(N=C(c2ccccc2)c2c(O)[nH]c3cc(C(N)=O)ccc23)c1` yielded a neurite formation score of 4.54. In the case of `COc1ncc(-c2ccc3nccc(-c4ccnnc4)c3c2)cc1NS(=O)(=O)c1ccc(F)cc1F`, the neurite formation score is reported as 4.92. For `O=C(Nc1ccccc1C(=O)NC1CCCCNC1=O)c1cc2ccccc2s1` (stereo not given), the neurite formation score was 3.75. Compound `C=CC(=O)Nc1cccc(Sc2nc(Nc3ccc(N4CCN(C)CC4)cc3)ncc2Cl)c1` has a neurite formation score of 4.71. `C=CC(=O)N1CCC[C@@H](n2nc(-c3ccc(Oc4ccccc4)cc3)c3c(N)ncnc32)C1` showed a neurite formation score of 4.38. `Cc1ccc(-c2nn(C(C)(C)C)c3ncnc(N)c23)cc1` was tested, and the neurite formation score was 3.54. Compound `Cc1ccc(NC(=O)c2ccc(CN3CCN(C)CC3)cc2)cc1Nc1nc(-c2cccnc2)cs1` [Masitinib (AB1010)] has a neurite formation score of 4.38. `Cc1ccc(C(=O)Nc2ccc(CN3CCN(C)CC3)c(C(F)(F)F)c2)cc1C#Cc1cnc2[nH]ncc2c1` was tested, and the neurite formation score was 2.58. Compound `COc1ccc(-c2cnc3c(-c4cccc5ncccc45)cnn3c2)cc1` has a neurite formation score of 2.08. `Cc1cc(CS(=O)(=O)c2ccccc2)cc(OCc2ccc(CN3CCC[C@@H]3CO)cc2)c1` showed a neurite formation score of 5.58. `COc1cc(C(=O)NC2CCN(C)CC2)ccc1Nc1ncc2c(n1)N(C1CCCC1)CC(F)(F)C(=O)N2C` was tested, and the neurite formation score was 4.25. With `CCN1CCN(Cc2ccc(NC(=O)Nc3ccc(Oc4cc(NC)ncn4)cc3)cc2C(F)(F)F)CC1` the neurite formation score was 2.04. Work on `Cc1ccc(S(=O)(=O)Nc2nc3ccccc3nc2Nc2ccc3nsnc3c2)cc1` yielded a neurite formation score of 4.09. `Clc1ccc(Nc2nnc(Cc3ccncc3)c3ccccc23)cc1` [Vatalanib] gave a neurite formation score of 4.92. For `Cc1cc(Nc2cc(CN3CCOCC3)c3nc(C)c(Cc4ccc(Cl)cc4F)n3n2)n[nH]1`, the neurite formation score was 5.25. Compound `CNCc1ccc(-c2cc(-c3nc(-c4ccc(S(=O)(=O)C(C)C)cc4)cnc3N)on2)cc1` has a neurite formation score of 3.25. `O=C1Nc2ccc(I)cc2/C1=C/c1cc(Br)c(O)c(Br)c1` gave a neurite formation score of 4.25. `CN1CCN(c2ccc(Nc3cc(-c4cccc(-n5ccc6cc(C7CC7)cc(F)c6c5=O)c4CO)cn(C)c3=O)nc2)CC1` was tested, and the neurite formation score was 4.58. Compound `C1=N/C2=N/c3ccc(OCCN4CCCC4)c(c3)COC/C=C/COCc3cccc(c3)C(=C1)N2` [Pacritinib] has a neurite formation score of 4.92.
